Drawing on the supplement of paper PMC6992640, this text covers cell viability for ten compounds.

Among the test systems are HCI01; HCI03; HCI09; HCI11; HCI13; HCI16; UCD52; WHIM2; WHIM30.
What all share (assay): cell viability (% of vehicle); higher = less cytotoxic
Common to all, as to conditions: 10 µM; 72 h

± gives the standard deviation of the averaged measurements.
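Further: PDX cells carrying CMV promoter-driven luciferase, viability read as total photon flux per second by IVIS imaging following D-luciferin, vehicle control 0.1% DMSO.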

Consider `CCCS(=O)c1ccc2nc(NC(=O)OC)[nH]c2c1` (stereo not given) [Albendazole Oxide], for which the cell viability in the experiment on HCI01 (cells of a triple-negative basal-like breast cancer xenograft) was 115 ± 11; with HCI03, 144; in the experiment on HCI09 (cells of a triple-negative luminal androgen receptor type breast cancer xenograft) it was 110 ± 35; in the experiment on HCI11 (cells of an ER-positive luminal breast cancer xenograft) it was 105; with HCI13 it was 68.2 ± 9.5; in the experiment with HCI16 it was 106. The cell viability with UCD52 stood at 103 ± 11; in the experiment with WHIM2 it was 112 ± 34; in the experiment on WHIM30 (cells of a triple-negative basal-like breast cancer xenograft), 141.6 ± 1.2.
For `O=C(O)CCNC(=O)c1ccc(/N=N/c2ccc(O)c(C(=O)O)c2)cc1` [Balsalazide], the cell viability in the experiment on HCI01 came out at 96.3 ± 18; with HCI03 it was 120; with HCI09 it was 87.6 ± 1.2; in the experiment on HCI11 it was 91.1; in the experiment with HCI13 it was 120 ± 6.3; with HCI16 it was 114. The values for the cell viability in the experiment on UCD52 (cells of a triple-negative basal-like breast cancer xenograft), in the experiment on WHIM2 (cells of a triple-negative basal-like breast cancer xenograft) and with WHIM30 were 93.5 ± 10, 98.8 ± 15 and 110 ± 6.1, respectively.
As to `CCCCC(=O)OC1CCC2C3CCc4cc(O)ccc4C3CCC12C` (stereo not given) [Estradiol valerate], the cell viability in the experiment with HCI01 worked out at 157 ± 47; with HCI03 it was 122; in the experiment with HCI09, 98.1 ± 4.8; in the experiment with HCI11 it was 91.3; with HCI13, 182 ± 36; with HCI16, 137. The cell viability was determined as 90.6 ± 7.6 with UCD52, 88.9 ± 8.9 with WHIM2 and 134 ± 9.2 with WHIM30.
For the compound `CC1CNCCCN1S(=O)(=O)c1cccc2cncc(F)c12.Cl.O.O` (stereo not given), the cell viability stood at 100 ± 12 with HCI01; 140 in the experiment with HCI03; 96.3 ± 9 in the experiment with HCI09; 70.9 in the experiment with HCI11; 82.6 ± 8.8 in the experiment on HCI13 (cells of an ER-positive luminal breast cancer xenograft); 58.7 in the experiment with HCI16. Further, the cell viability with UCD52 stood at 84.8 ± 4.2; in the experiment on WHIM2 it was 92.75 ± 0.41; in the experiment on WHIM30, 82 ± 2.
Consider `NC(=O)C1CCCc2c1[nH]c1ccc(Cl)cc21` (stereo not given), for which the cell viability in the experiment with HCI01 came out at 145 ± 13; in the experiment with HCI03, 182; in the experiment on HCI09, 102 ± 2.3; with HCI11 it was 128; in the experiment on HCI13, 148 ± 9; in the experiment with HCI16 it was 121. Moreover, the cell viability with UCD52 was 128 ± 12; in the experiment with WHIM2, 141 ± 7.4; with WHIM30, 161 ± 24.
For `CN(C)CC(c1ccc(O)cc1)C1(O)CCCCC1.O.O=C(O)CCC(=O)O` (stereo not given) [Desvenlafaxine Succinate], the cell viability in the experiment on HCI01 was found to be 91 ± 6.9; in the experiment on HCI03 (cells of an ER-positive luminal breast cancer xenograft) it was 153; with HCI09, 107 ± 13; with HCI11, 92.6; in the experiment with HCI13 it was 110 ± 9.4; with HCI16, 129. The cell viability is 92.4 ± 9.8 in the experiment on UCD52, 105 ± 10 in the experiment on WHIM2 and 133 ± 2.2 in the experiment with WHIM30.
For the compound `CCNC(=O)CCCC=CCC1C(O)CC(O)C1C=CC(O)CCc1ccccc1` (stereo not given) [Bimatoprost], the cell viability in the experiment with HCI01 stood at 80.9 ± 64; in the experiment with HCI03 it was 154; with HCI09 it was 91.9 ± 22; in the experiment on HCI11, 97.5; in the experiment on HCI13, 118 ± 6.7; in the experiment with HCI16, 144. Besides, the cell viability was found to be 86.2 ± 4.6 in the experiment with UCD52, 98.4 ± 23 in the experiment with WHIM2 and 148 ± 9.5 with WHIM30.
For `CN1C(C(=O)Nc2ccccn2)=C(O)c2sccc2S1(=O)=O` [Tenoxicam], the cell viability in the experiment with HCI01 was found to be 122 ± 9.7; in the experiment on HCI03, 126; in the experiment on HCI09 it was 114 ± 24; with HCI11 it was 89.7; with HCI13, 64.9 ± 7.4; in the experiment with HCI16 it was 119. In addition, the cell viability turned out to be 87.2 ± 4.1 with UCD52, 123 ± 33 in the experiment on WHIM2 and 159 ± 5.4 in the experiment with WHIM30.
Turning to `CN(C)CCC=C1c2ccccc2Sc2ccc(Cl)cc21` [Chlorprothixene], the cell viability turned out to be 85.8 ± 14 in the experiment with HCI01; 87.1 in the experiment with HCI03; 71.9 ± 13 with HCI09; 93.9 in the experiment on HCI11; 105 ± 2.6 in the experiment with HCI13; 83.8 in the experiment on HCI16 (cells of a triple-negative basal-like breast cancer xenograft). Moreover, the cell viability in the experiment with UCD52 was 54.4 ± 2.5; in the experiment with WHIM2 it was 49.9 ± 20; in the experiment with WHIM30, 124 ± 13.
Turning to `Cl.Clc1cccc(Cl)c1NC1=NCCN1` [Clonidine HCl], the cell viability with HCI01 stood at 132 ± 6.9; with HCI03, 127; in the experiment on HCI09, 99 ± 9; in the experiment with HCI11, 114; with HCI13 it was 111 ± 6.8; with HCI16, 135. The cell viability in the experiment on UCD52 was determined as 94.9 ± 3.3; in the experiment with WHIM2, 104 ± 15; in the experiment on WHIM30 it was 124.6 ± 0.22.
